Measured values published in PubChem BioAssay AID1578 (Sanford-Burnham Center for Chemical Genomics, 2009).
Screen size: about 290,000 compounds; about 3,000 (1%) were called active. The sample holds actives, similar compounds and a random draw of the others, so the mix is not that of the screen. Rule as the data show it: active = inhibition mostly above about 36% (no sharp cut-off); inactive = mostly below about 34%.

experiment: NOD1 signaling inhibitors, primary screen, cell-based, luminescence, uHTS (AID 1578); details: NOD1-driven NF-kB luciferase reporter cells, at 4 µM, stronger effect = higher value;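 also: HEK-293T reporter cells stimulated with the NOD1 agonist gamma-tri-DAP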

inhibition, active:
CCOC(=O)N/N=C/c1cn(CCCOc2ccccc2)c2ccccc12 79.6%, CS(=O)(=O)c1ccc(S(=O)CC(=O)Oc2ccc(Cl)cc2)c([N+](=O)[O-])c1 (stereo not given) 47.4%, CCOC(=O)c1sc(N(Cc2ccccc2)C(=O)CCl)nc1C 28.7%, COc1cc(N/C(=N/S(=O)(=O)c2ccccc2)c2ccccc2)ncn1 48.5%, CCOC(=O)C1=C(C)n2c(s/c(=C/c3cccc([N+](=O)[O-])c3)c2=O)=NC1c1ccc(O)c(OC)c1 (stereo not given) 95.3%

inhibition, inactive:
CCN(CC)C(=O)Cn1cc(C(=O)C(=O)N2CCN(C)CC2)c2ccccc21 -22.7%, CN(C)/C(=N\S(=O)(=O)c1ccccc1)c1ccccc1 -32.6%, COc1ccc(-n2c(-c3ccc(Br)cc3)c[n+]3c2CCc2ccccc2-3)cc1 13.3%, COc1ccc(C(=O)/C=C/C(=O)N(CC(=O)NC2CCCCC2)Cc2ccccc2)c(O)c1 26%, c1ccc(C2=NNC(=NC3CC3)SC2)cc1 59.6%, COCCNC(=O)c1ccc(C)c(NC(=O)C2=C(C)OCCS2)c1 -9.9%, CCC(C)NC(=O)CN(c1ccc(OC)cc1)S(=O)(=O)c1ccccc1 (stereo not given) -38.9%, COc1ccc(CCNC(=S)NC(=O)c2cccc(Cl)c2)cc1OC -2.1%, COc1ccc(CCNC(=O)c2oc3ccc(OC)cc3c2C)cc1 -13.3%, Oc1ccc(Nc2ncnc3ccccc23)cc1 4.4%, CCCn1c(=S)[nH]c2ccccc2c1=O -14.5%, Cc1coc2cc3oc(=O)c4c(c3cc12)CCCC4 -30.5%, COc1ccc(-c2nc3ccccc3c(=O)n2NC(=O)Cc2ccccc2)cc1 -18.8%, CC1(C)SC(=S)N(/N=C/c2ccccc2O)C1N(O)C(=O)Nc1ccccc1 (stereo not given) -1.1%, COc1ccc2nc(NC3=NC(c4ccccc4)CC(=O)N3)nc(C)c2c1 (stereo not given) -18.7%, CC(=O)n1cc(Nc2ccc([N+](=O)[O-])cc2)c2ccccc21 -18%, CCCCN(CC)S(=O)(=O)c1ccc2c(c1)n(C)c(=O)c(=O)n2C -6%, O=C(Nc1cnc2ccccc2c1)c1ccncc1 -21.5%, CCOC(=O)NC(=O)/C(C#N)=N\Nc1cccc(OC)c1 -43%, COc1ccc(-c2csc(/C(C#N)=C\c3ccc(OC)c([N+](=O)[O-])c3)n2)cc1 -19.7%
